A selection: hits, their analogues and other compounds. The true share with any hit is near 2.8%.
Peg3 prom inh-1: Peg3 promoter activity inhibition. AID 588405. inhibition, % at 20 µM. actives 1.7% (n = 360,000). HeLa PEG-Prom luciferase reporter, luminescence, overnight;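 active = inhibition of at least 50% at 20 µM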
CF NFkB block: inhibitors of cystic fibrosis induced NF-kB. inhibition, % at 5 µM. KKLEB NF-kB-GFP reporter, PAF-induced, GFP fluorescence overnight. AID 588850. actives 0.86% (n = 360,000);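 active = at least 50% inhibition at 5 µM, scaled per plate between neutral and stimulator controls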;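 note: PAF is a Pseudomonas aeruginosa culture filtrate used as stimulus; plate controls were PAF-stimulated DMSO wells for no effect and unstimulated DMSO wells for full effect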
HIF-2a block: HIF-2a inhibition. 786-0 RCC cells HIF-2a reporter, luciferase luminescence, overnight. actives 0.72% (n = 360,000). inhibition, % at 18.8 µM. AID 624352;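 active = inhibition of the luminescence signal of 40% or more relative to plate controls, in a single-dose primary screen at 18.75 µM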
Shn3 3UTR inh: reduces Shn3 3'UTR luciferase signal in osteoblasts; inhibition, % at 12.5 µM; Clone20 osteoblast Shn3 3'UTR firefly luciferase, 24 h; AID 588674; actives 0.52% (n = 360,000);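 active = mean inhibition of at least 75% with every replicate also reaching 75%; inconclusive = mean inhibition at least 75% but some replicate below; inactive = mean inhibition below 75%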;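 note: 0% = median of neutral control wells and 100% = pilot-screen positive control compound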
KKLEB tox: counter-screen for CF NF-kB inhibitors: cytotoxicity; KKLEB CF airway cells viability, ATPlite luminescence, overnight; hits give low values; cells stimulated with P. aeruginosa culture filtrate; activity change (cytotoxicity), % at 5 µM; actives 0.36% (n = 360,000); AID 602141;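 active = corrected activity change at or below -50% at 5 µM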
TRPM1 prom inh: MITF TRPM1 promoter inhibition in SK-MEL-5 cells | actives 0.83% (n = 330,000) | SK-MEL-5 TRPM1 promoter luciferase, 24 h | inhibition, % at 12.5 µM;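 active = mean inhibition across replicates of 60% or more, whatever share of single replicates reaches that level; inconclusive = some that reach 60%, reason not given; inactive = mean inhibition across replicates below 60%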
Peg3 prom inh-2: Peg3 promoter inhibition confirmation. shares compounds with Peg3 prom inh-1. inhibition, % at 20 µM. actives 84% (n = 1,300). HeLa PEG-Prom luciferase reporter, luminescence, overnight;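 active = at 20 µM dose, 40% or more inhibition averaged across four replicates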
CF NFkB inh conf: confirmation of cystic fibrosis induced NF-kB inhibitors; shares compounds with CF NFkB block; KKLEB CF airway cells, PAF-induced NF-kB-GFP fluorescence, overnight; inhibition, % at 5 µM; actives 64% (n = 1,300); AID 602472; in the data active = inhibition above about 40%;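 note: stimulus PAF is a Pseudomonas aeruginosa filtrate and not platelet activating factor; plate controls were DMSO wells with stimulus for no effect and unstimulated DMSO wells for full effect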
Mdm2-MdmX confirm: confirmation of inhibitors of human Mdm2/MdmX interaction, set 2; shares compounds with HIF-2a block; SaOS-2 split-luciferase Mdm2/MdmX complementation, luminescence; inhibition, % at 8 µM; actives 99% (n = 740);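 active = mean inhibition of the luminescence signal across two replicates at or above 26 percent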
Target sequence (O15151 whole entry, looked up): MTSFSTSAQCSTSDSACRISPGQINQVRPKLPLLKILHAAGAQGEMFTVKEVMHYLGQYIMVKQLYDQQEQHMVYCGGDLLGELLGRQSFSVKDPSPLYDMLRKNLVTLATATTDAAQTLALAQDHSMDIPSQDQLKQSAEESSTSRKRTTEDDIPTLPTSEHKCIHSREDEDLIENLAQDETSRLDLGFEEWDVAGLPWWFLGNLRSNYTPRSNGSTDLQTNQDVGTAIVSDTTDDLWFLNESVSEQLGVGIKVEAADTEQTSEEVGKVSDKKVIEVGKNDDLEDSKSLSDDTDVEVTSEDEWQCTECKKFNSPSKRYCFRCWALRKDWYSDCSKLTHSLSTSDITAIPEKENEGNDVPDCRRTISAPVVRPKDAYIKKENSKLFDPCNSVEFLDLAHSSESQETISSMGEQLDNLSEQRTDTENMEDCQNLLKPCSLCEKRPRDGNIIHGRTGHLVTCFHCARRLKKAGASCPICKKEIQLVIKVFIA
Target sequence (Q00987 whole entry, looked up): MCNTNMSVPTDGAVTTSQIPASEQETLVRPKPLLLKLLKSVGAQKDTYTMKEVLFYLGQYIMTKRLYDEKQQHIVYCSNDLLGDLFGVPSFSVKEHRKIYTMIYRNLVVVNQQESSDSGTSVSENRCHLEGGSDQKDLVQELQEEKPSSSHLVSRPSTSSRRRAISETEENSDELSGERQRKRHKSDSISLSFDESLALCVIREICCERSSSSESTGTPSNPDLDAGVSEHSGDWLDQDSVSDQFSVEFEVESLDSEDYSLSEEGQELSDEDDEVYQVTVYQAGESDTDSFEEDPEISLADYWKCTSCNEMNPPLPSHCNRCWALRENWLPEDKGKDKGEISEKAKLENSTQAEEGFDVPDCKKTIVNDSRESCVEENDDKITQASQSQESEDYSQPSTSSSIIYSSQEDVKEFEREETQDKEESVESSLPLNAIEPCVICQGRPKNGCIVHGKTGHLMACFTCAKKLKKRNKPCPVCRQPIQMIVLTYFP
HIF-2a conf: confirmation of HIF-2a inhibitors; shares compounds with HIF-2a block; 786-0 RCC cells, HIF-2a luciferase reporter luminescence, overnight; inhibition, % at 18.8 µM; actives 56% (n = 1,800);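 active = mean inhibition across four replicates of at least 40 percent at the single tested concentration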
HIF-1a counter: counter-screen for HIF-2a inhibitors: HIF-1a inhibition in MiaPaCa-2 cells | shares compounds with HIF-2a block | MiaPaCa-2 HIF-1a luciferase reporter, desferoxamine, overnight | inhibition, % at 18.8 µM | actives 72% (n = 1,800) | AID 651589;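 active = mean inhibition of the reporter signal across four replicates at the single tested dose of 50% or more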
Numbers without * were called inactive; ? = inconclusive; . = no result shown.

SMILES | Peg3 prom inh-1 | CF NFkB block | HIF-2a block | Shn3 3UTR inh | KKLEB tox | TRPM1 prom inh | Peg3 prom inh-2 | HIF-2a conf | HIF-1a counter | others
O=C(Nc1ccc(N2CCN(Cc3ccccc3F)CC2)cc1)c1ccccc1[N+](=O)[O-] | 11 | -13 | 19 | 21 | -2 | 7 | . | . | .
CC(C)(C)c1ccc(C(=O)O/N=C(\N)c2ccccn2)cc1 | 111* | 47 | 82* | 63 | -38 | 78* | 99* | 85* | 84*
Cc1ccc(NC(=O)C2CCN(C(=O)c3ccccc3C)CC2)cc1 | 13 | 6 | 18 | -7 | 0 | 2 | . | . | .
O=C(O)c1ccc(N/N=C/c2ccc(OC(=O)c3ccccc3Cl)cc2)cc1 | 64* | 13 | 81* | -17 | 1 | 12 | 58* | 84* | 80*
CCCCCc1ccc(OCCCC[n+]2cccc(C)c2)c(CCCCC)c1 | 97* | 58* | 95* | 79 | -47 | 79* | 97* | 33 | 106* | Mdm2-MdmX confirm=102*
O=C(O)C1C2CCCCC2=C2CCCCC2C1C(=O)Nc1nccs1 (stereo not drawn) | 7 | -11 | 22 | -8 | -6 | 2 | . | . | .
CC1CCN(C(=O)c2ccc(NC3=C(Cl)C(=O)N(Cc4ccccc4)C3=O)cc2)CC1 | 40 | 12 | -2 | -2 | -4 | 0 | . | . | .
CN(CCc1ccccc1)C(=O)c1cccc(NC(=O)Cc2cccc(NC(=O)C3CCN(C(=O)c4ccccc4)CC3)c2)c1 | -3 | -20 | 2 | 10 | 19 | -5 | . | . | .
COC(=O)C1C=CC(OC2OC(COC(C)=O)C(OC(C)=O)C(OC(C)=O)C2OC(C)=O)n2c(=O)n(-c3ccccc3)c(=O)n21 (stereo not drawn) | 107* | 80* | 85* | 97* | -7 | 95* | 101* | 93* | 106* | CF NFkB inh conf=64*
COc1ccc2sc(N(CCCN(C)C)C(=O)c3ccc(S(=O)(=O)N4CCc5ccccc5C4)cc3)nc2c1 | 101* | 74* | 82* | -18 | -98* | 85* | 98* | 32 | 106* | Mdm2-MdmX confirm=95*
Cc1ccc(S(=O)(=O)/N=C(/Nc2cccc(O)c2)c2ccccc2)cc1 | 14 | -5 | 12 | 25 | 2 | 9 | . | . | .
c1cc2c(cc1C1=NNC(=NC3CC3)SC1)OCCO2 | 93* | -3 | 86* | 81 | -32 | 95* | 91* | 94* | 97* | Mdm2-MdmX confirm=95*
Cc1cc[n+](C2=C([O-])c3ccccc3C(=O)/C2=N\S(=O)(=O)c2cccs2)cc1C | -3 | -25 | 7 | 1 | 10 | 28 | . | . | .
COc1ccc(-c2cc(-c3ccc(F)cc3)nc(N3CCN(C)CC3)n2)cc1 | 80* | -19 | 52* | -7 | -35 | 18 | 58* | 1 | 70*
CN(Cc1ccccc1)c1nc2c(c(=O)[nH]c(=O)n2C)n1CCOc1ccccc1 | 9 | 10 | 21 | 5 | -5 | -6 | . | . | .
C=C1CC2(OC1=O)c1ccccc1CCc1ccccc12 | 97* | 89* | 90* | 100* | -85* | 108* | 97* | 98* | 107*
Cc1cccc2cc(C(c3nnnn3Cc3ccccc3)N3CCN(C)CC3)c(=O)[nH]c12 (stereo not drawn) | 4 | -7 | 4 | -11 | -15 | 0 | . | . | .
COc1ccc(C(=O)O/N=C2\C(=O)N(C)c3ccccc32)cc1 | 0 | -5 | 17 | -7 | 0 | 8 | . | . | .
O=S(=O)(Nc1cccc2ncccc12)c1cccs1 | 103* | 46 | 65* | 94* | 8 | 84* | 97* | . | . | Mdm2-MdmX confirm=103*
